# Measured values taken from paper PMC7862700, “An all-to-all approach to the identification of sequence-specific readers for epigenetic DNA modifications on cytosine”.
# Key:
# Assay in all cases: DAPPL (digital affinity profiling via proximity ligation, sequencing); 10 mM Tris-HCl pH 7.5, 50 mM NaCl, 1 mM DTT, 4% glycerol, room temperature, 30 min; GST-TFs on glutathione beads, 16-mer random dsDNA library, 0.1% formaldehyde crosslink after washing; high values mean tight binding
# FLI1 = target: T1, FLI1 (Homo sapiens, UniProt Q01543 1-452); settings: protein: recombinant; tags: N-terminal GST; dsDNA, one strand shown
# T1 sequence: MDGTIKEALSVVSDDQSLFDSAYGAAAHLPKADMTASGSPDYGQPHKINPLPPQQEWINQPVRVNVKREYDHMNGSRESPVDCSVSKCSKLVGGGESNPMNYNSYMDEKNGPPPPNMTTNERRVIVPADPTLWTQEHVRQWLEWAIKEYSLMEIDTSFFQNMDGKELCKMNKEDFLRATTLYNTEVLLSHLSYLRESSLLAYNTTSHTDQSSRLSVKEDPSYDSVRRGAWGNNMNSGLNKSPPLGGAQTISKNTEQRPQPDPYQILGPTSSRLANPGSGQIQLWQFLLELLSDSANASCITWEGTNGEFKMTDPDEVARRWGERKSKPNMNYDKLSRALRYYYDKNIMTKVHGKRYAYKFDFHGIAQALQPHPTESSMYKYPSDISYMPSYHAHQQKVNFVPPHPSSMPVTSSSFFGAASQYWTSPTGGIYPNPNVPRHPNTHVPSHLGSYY
# Outline: (§1)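 A tag-only sample was pooled with DNA-barcoded human transcription factors that had been expressed in yeast as GST fusions and captured on glutathione beads. The pools were incubated for 30 min at room temperature with 200 nmole of a random double-stranded 16-mer DNA library in Tris/NaCl/DTT/glycerol buffer, then washed, crosslinked with 0.1% formaldehyde, proximity-ligated (BsaI/T4 ligase, 1 h, 37 °C), PCR-amplified and sequenced on an Illumina NextSeq500. Binding signal is each hexamer's read frequency for a factor divided by its frequency for the tag-only sample.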
# ELK1 = target: T2, ELK1 (Homo sapiens, UniProt P19419 1-428); settings: protein: recombinant; tags: N-terminal GST; dsDNA, one strand shown
# T2 sequence: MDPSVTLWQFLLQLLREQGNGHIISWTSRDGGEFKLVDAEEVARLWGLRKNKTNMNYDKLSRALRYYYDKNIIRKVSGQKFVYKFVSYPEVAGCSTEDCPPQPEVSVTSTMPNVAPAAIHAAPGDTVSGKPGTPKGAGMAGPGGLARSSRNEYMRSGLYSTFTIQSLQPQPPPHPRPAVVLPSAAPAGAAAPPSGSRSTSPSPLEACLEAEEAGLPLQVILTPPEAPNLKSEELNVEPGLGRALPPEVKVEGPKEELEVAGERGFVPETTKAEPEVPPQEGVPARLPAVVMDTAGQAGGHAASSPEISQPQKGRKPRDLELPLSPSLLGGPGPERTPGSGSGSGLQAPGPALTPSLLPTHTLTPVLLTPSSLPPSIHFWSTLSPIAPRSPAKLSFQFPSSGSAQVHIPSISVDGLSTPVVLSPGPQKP
# Outline: as §1
# GABPA = target: T3, GABPA (Homo sapiens, UniProt Q06546 1-454); settings: protein: recombinant; tags: N-terminal GST; dsDNA, one strand shown
# T3 sequence: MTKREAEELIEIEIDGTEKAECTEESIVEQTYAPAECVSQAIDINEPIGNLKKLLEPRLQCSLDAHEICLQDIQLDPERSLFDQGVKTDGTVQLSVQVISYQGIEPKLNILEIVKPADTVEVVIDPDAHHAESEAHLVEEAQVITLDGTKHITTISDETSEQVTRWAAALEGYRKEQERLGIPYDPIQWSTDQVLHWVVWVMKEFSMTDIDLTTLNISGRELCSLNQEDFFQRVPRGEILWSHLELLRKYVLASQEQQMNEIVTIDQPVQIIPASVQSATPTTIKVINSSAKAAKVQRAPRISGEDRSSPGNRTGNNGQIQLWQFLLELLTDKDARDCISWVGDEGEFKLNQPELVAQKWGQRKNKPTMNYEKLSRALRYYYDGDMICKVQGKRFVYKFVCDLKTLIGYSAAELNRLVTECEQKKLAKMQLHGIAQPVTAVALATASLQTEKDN
# Outline: as §1
# ERG = target: T4, ERG (Homo sapiens, UniProt P11308 1-479); settings: protein: recombinant; tags: N-terminal GST; dsDNA, one strand shown
# T4 sequence: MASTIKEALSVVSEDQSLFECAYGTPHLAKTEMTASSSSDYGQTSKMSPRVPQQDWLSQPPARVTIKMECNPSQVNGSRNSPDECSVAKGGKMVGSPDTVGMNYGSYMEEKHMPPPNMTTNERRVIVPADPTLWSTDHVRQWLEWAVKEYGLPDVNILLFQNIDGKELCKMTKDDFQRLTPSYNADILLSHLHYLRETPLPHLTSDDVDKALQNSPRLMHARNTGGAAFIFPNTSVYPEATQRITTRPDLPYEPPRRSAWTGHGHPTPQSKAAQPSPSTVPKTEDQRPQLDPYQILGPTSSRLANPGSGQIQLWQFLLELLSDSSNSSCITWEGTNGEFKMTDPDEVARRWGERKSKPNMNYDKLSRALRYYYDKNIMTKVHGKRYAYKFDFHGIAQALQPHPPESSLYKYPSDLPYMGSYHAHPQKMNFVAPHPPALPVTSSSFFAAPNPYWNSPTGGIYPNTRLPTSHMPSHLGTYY
# Outline: as §1
# ELF1 = ELF1 (Homo sapiens, UniProt P32519 1-619); settings: protein: recombinant; tags: N-terminal GST; dsDNA, one strand shown
# Outline: as §1
# EHF = target: T5, EHF (Homo sapiens, UniProt Q9NZC4 1-300); settings: protein: recombinant; tags: N-terminal GST; dsDNA, one strand shown
# T5 sequence: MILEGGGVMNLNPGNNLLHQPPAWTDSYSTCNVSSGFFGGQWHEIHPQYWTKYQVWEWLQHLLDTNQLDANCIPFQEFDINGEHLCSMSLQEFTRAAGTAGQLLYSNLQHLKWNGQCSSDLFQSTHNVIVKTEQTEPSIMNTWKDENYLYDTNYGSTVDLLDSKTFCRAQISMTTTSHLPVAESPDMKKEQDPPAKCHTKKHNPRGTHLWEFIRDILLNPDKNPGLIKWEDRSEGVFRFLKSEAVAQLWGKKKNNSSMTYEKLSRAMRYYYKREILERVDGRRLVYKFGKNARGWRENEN
# Outline: as §1
# SPI1 = SPI1 (Homo sapiens, UniProt P17947 1-270); settings: protein: recombinant; tags: N-terminal GST; dsDNA, one strand shown
# Outline: as §1
# SPIB = SPIB (Homo sapiens, UniProt Q01892 1-262); settings: protein: recombinant; tags: N-terminal GST; dsDNA, one strand shown
# Outline: as §1
# ELK3 = target: T6, ELK3 (Homo sapiens, UniProt P41970 1-407); settings: protein: recombinant; tags: N-terminal GST; dsDNA, one strand shown
# T6 sequence: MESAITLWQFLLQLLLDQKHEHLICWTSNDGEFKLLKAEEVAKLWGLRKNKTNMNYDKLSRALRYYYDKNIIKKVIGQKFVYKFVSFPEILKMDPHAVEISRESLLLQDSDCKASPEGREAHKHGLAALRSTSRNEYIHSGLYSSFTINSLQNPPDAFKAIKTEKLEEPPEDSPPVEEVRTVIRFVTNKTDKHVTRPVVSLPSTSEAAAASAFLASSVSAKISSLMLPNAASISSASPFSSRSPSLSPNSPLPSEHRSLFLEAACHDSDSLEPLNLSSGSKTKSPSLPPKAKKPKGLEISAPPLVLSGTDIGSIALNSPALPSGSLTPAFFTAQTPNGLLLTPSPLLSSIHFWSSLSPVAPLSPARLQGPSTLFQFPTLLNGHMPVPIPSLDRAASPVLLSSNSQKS
# Outline: as §1
# FEV = target: T7, FEV (Homo sapiens, UniProt Q99581 1-238); settings: protein: recombinant; tags: N-terminal GST; dsDNA, one strand shown
# T7 sequence: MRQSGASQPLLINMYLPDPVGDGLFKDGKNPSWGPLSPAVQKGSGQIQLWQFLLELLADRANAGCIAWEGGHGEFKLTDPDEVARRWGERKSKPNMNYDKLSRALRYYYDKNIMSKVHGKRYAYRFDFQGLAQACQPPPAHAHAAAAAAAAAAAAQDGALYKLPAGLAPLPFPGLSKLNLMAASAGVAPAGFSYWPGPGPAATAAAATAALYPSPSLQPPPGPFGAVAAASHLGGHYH
# Outline: as §1
# ETV5 = ETV5 (Homo sapiens, UniProt P41161 1-510); settings: protein: recombinant; tags: N-terminal GST; dsDNA, one strand shown
# Outline: as §1
# HSF1 = HSF1 (Homo sapiens, UniProt Q00613 1-529); settings: protein: recombinant; tags: N-terminal GST; chain copies: 3; dsDNA, one strand shown
# Outline: as §1
# SPIC = target: T8, SPIC (Homo sapiens, UniProt Q8N5J4 1-248); settings: protein: recombinant; tags: N-terminal GST; dsDNA, one strand shown
# T8 sequence: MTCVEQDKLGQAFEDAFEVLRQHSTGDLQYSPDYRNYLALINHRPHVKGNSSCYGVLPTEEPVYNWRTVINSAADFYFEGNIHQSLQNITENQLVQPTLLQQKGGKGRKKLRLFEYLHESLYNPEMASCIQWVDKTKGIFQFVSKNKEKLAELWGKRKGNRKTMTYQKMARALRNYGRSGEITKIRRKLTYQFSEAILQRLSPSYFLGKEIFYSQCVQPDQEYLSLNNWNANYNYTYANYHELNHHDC
# Outline: as §1
# ELF4 = ELF4 (Homo sapiens, UniProt Q99607 1-663); settings: protein: recombinant; tags: N-terminal GST; dsDNA, one strand shown
# Outline: as §1
# ELK4 = target: T9, ELK4 (Homo sapiens, UniProt P28324-2 1-405); settings: protein: recombinant; tags: N-terminal GST; dsDNA, one strand shown
# T9 sequence: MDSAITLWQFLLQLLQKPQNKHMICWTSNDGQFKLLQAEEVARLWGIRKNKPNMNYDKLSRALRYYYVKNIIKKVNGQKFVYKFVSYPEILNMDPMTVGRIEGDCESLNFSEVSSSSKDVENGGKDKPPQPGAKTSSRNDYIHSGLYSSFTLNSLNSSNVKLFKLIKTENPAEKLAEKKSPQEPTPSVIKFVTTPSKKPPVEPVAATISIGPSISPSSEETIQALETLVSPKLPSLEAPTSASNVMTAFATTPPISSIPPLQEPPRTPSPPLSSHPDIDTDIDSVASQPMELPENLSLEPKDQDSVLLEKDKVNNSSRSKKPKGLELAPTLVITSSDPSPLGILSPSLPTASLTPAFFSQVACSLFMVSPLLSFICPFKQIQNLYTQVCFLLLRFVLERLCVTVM
# Outline: as §1
# ETV2 = target: T10, ETV2 (Homo sapiens, UniProt O00321 1-342); settings: protein: recombinant; tags: N-terminal GST; dsDNA, one strand shown
# T10 sequence: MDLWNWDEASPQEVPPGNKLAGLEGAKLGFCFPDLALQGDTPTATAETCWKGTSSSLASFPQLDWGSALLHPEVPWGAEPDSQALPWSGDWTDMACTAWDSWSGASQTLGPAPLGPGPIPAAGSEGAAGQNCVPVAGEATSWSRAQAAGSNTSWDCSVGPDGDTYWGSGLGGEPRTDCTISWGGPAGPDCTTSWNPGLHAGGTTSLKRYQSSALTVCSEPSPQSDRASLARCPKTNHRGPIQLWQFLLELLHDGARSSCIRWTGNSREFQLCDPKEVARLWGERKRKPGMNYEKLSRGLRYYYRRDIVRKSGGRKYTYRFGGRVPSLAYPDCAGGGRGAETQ
# Outline: as §1
# ELF3 = target: T11, ELF3 (Homo sapiens, UniProt P78545 1-371); settings: protein: recombinant; tags: N-terminal GST; dsDNA, one strand shown
# T11 sequence: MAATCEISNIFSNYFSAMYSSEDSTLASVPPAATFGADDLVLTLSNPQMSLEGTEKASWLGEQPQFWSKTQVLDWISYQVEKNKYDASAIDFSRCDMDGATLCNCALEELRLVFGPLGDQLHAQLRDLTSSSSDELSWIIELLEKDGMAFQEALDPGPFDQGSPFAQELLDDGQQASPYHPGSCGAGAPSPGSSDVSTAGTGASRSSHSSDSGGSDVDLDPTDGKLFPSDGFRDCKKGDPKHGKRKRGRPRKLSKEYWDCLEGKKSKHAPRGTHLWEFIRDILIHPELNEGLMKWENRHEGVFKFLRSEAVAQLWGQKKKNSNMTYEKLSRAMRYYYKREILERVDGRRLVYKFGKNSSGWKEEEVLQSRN
# Outline: as §1
# CRX = CRX (Homo sapiens, UniProt O43186 1-299); settings: protein: recombinant; tags: N-terminal GST; dsDNA, one strand shown
# Outline: as §1
# ETV1 = ETV1 (Homo sapiens, UniProt P50549 1-477); settings: protein: recombinant; tags: N-terminal GST; dsDNA, one strand shown
# Outline: as §1
# ETV5, sequence (P41161 whole entry): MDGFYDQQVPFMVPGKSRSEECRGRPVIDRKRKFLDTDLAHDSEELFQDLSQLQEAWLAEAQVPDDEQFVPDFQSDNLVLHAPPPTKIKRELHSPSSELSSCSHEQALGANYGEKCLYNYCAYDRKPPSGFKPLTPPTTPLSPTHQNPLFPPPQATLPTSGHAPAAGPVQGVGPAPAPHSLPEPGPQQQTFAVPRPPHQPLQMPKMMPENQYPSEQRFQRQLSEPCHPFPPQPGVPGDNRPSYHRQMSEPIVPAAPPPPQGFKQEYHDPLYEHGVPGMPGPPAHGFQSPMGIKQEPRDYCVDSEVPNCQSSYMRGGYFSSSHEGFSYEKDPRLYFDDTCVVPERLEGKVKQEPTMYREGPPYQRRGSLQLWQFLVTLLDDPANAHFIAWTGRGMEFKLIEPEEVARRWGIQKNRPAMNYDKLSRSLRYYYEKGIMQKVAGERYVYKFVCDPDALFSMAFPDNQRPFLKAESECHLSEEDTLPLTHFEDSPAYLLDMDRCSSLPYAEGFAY
# HSF1, sequence (Q00613 whole entry): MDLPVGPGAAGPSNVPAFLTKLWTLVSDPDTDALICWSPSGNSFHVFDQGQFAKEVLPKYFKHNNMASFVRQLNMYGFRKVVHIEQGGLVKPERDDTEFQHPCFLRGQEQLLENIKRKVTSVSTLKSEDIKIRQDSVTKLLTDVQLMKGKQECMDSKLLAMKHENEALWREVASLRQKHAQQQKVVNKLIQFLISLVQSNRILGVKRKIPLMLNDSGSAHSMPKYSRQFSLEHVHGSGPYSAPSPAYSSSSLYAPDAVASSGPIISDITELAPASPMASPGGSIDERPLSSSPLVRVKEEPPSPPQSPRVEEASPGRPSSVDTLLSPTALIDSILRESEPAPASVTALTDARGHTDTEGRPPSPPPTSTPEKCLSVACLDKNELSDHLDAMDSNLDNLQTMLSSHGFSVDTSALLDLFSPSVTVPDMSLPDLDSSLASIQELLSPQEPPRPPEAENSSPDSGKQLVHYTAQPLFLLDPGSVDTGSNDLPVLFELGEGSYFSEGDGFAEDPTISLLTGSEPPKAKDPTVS
# ELF4, sequence (Q99607 whole entry): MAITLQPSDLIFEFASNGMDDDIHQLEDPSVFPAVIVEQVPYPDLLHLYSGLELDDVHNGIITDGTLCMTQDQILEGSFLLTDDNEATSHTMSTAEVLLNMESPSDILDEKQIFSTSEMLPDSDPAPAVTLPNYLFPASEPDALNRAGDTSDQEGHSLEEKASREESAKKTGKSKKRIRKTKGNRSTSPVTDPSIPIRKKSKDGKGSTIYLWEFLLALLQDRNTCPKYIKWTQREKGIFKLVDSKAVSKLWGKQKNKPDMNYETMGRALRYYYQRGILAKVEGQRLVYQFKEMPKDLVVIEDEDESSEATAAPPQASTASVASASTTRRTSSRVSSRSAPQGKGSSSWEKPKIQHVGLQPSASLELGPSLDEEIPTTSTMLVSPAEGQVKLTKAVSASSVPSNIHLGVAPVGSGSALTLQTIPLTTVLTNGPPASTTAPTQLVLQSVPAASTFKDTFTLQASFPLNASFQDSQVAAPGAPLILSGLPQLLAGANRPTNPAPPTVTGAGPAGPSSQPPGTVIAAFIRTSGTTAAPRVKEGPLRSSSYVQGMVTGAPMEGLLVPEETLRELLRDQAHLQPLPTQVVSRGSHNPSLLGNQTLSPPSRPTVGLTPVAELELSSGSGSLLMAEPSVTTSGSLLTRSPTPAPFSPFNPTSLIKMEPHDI
# SPIB, sequence (Q01892 whole entry): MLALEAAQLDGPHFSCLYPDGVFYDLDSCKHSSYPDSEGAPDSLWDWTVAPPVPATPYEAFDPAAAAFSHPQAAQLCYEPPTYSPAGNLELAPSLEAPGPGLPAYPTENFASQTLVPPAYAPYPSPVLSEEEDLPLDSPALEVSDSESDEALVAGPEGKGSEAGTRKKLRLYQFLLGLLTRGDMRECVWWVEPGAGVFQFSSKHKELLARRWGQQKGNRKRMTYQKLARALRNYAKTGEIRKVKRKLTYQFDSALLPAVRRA
# ETV1, sequence (P50549 whole entry): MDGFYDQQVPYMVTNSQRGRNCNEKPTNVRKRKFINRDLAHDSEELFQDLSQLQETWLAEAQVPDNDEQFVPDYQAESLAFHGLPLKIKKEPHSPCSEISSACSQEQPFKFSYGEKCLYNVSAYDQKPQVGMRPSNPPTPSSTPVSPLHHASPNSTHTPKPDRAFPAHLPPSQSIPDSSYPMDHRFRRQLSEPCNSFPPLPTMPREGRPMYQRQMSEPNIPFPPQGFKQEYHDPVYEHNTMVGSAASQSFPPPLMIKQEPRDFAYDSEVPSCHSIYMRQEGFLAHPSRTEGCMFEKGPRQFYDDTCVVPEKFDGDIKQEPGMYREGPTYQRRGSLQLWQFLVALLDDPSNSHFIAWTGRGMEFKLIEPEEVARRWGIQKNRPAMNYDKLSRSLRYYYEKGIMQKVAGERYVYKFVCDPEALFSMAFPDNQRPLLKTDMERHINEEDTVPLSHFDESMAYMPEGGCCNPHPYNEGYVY
# ELF1, sequence (P32519 whole entry): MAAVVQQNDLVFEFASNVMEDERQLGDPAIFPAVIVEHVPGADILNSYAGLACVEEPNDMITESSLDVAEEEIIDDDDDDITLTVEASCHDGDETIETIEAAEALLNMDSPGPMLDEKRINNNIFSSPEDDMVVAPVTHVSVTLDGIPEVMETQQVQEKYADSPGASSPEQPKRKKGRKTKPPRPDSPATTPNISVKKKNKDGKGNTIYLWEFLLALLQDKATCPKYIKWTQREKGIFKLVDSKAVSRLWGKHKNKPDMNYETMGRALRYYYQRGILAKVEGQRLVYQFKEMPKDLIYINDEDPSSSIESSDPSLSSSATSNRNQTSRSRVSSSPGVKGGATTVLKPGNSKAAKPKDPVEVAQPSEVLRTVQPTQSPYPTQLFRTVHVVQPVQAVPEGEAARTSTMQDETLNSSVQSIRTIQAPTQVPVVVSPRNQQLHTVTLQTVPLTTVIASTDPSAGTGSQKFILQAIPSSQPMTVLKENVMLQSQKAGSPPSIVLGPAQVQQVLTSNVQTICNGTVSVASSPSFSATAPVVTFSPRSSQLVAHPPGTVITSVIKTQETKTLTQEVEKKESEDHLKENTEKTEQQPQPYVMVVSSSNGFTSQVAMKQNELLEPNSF
# CRX, sequence (O43186 whole entry): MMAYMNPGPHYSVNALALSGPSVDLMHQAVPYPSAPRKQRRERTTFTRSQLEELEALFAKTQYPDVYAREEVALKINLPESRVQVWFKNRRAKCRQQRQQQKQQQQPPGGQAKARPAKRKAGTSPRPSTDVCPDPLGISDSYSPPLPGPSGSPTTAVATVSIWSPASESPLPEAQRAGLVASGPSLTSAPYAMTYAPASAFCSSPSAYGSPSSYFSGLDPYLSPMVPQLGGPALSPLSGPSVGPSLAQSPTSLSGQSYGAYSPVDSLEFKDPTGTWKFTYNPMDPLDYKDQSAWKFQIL
sequence,measurement,setting,value
AAGTCT,binding signal,FLI1,"1.28 fold enrichment (6-mer frequency, TF over GST control)"
same,binding signal,ELK1,"1.18 fold enrichment (6-mer frequency, TF over GST control)"
same,binding signal,GABPA,"1.07 fold enrichment (6-mer frequency, TF over GST control)"
same,binding signal,ERG,"1.12 fold enrichment (6-mer frequency, TF over GST control)"
same,binding signal,ELF1,"1.14 fold enrichment (6-mer frequency, TF over GST control)"
same,binding signal,EHF,"1.13 fold enrichment (6-mer frequency, TF over GST control)"
same,binding signal,SPI1,"1.27 fold enrichment (6-mer frequency, TF over GST control)"
same,binding signal,SPIB,"1.29 fold enrichment (6-mer frequency, TF over GST control)"
same,binding signal,ELK3,"1.18 fold enrichment (6-mer frequency, TF over GST control)"
same,binding signal,FEV,"1.07 fold enrichment (6-mer frequency, TF over GST control)"
same,binding signal,ETV5,"1.12 fold enrichment (6-mer frequency, TF over GST control)"
same,binding signal,HSF1,"1.25 fold enrichment (6-mer frequency, TF over GST control)"
same,binding signal,SPIC,"1.04 fold enrichment (6-mer frequency, TF over GST control)"
same,binding signal,ELF4,"1.06 fold enrichment (6-mer frequency, TF over GST control)"
same,binding signal,ELK4,"1.13 fold enrichment (6-mer frequency, TF over GST control)"
same,binding signal,ETV2,"1.06 fold enrichment (6-mer frequency, TF over GST control)"
same,binding signal,ELF3,"1.13 fold enrichment (6-mer frequency, TF over GST control)"
same,binding signal,CRX,"1.28 fold enrichment (6-mer frequency, TF over GST control)"
same,binding signal,ETV1,"1.09 fold enrichment (6-mer frequency, TF over GST control)"
